Our source for the growth values is PubChem BioAssay (NCI).

The panel holds about 83,000 compounds, 20% with a hit somewhere; the sample as a whole holds those more often.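 Testing used 96-well plates and a 48-hour single-concentration exposure. Example: -40 means 40% of the starting cells died.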 A number with no mark means an inactive call. Calls of active or inactive are those of the source. The calls were made as follows: active = growth percent below 10; inactive = the rest.

For this assay, the system named is DU-145 prostate. Briefly: NCI-60 one-dose screen, 48 h (100 = growth as untreated, 0 = no growth, -100 = all killed). The settings on record: 10 µM unless noted.
Regarding `Cc1cc(-c2nc3ccccc3s2)ccc1NC(=O)COc1ccc(Cl)cc1`, the growth is 130%.
Regarding `C[C@H](CCC(=O)O)[C@H]1CC[C@H]2[C@@H]3CC[C@@H]4/C(=C\c5ccco5)C(=O)/C(=C\c5ccco5)C[C@]4(C)[C@H]3CC[C@]12C`, the growth is 66.5%.
Regarding `COc1cc2c(c(OC)c1OC)-c1ccc(N=NC(N)=S)c(=O)cc1[C@@H](NC(C)=O)CC2`, the growth was -40.1% (active).
For `c1ccc(CSc2ncnc3nc[nH]c23)nc1`, the growth was 113%.
The same measure for `CC(=O)Nc1ccc2c(c1)c(NC(C)=O)nn2C(=O)Nc1ccc(Cc2ccccc2)cc1`: 83%; for `COc1cc2c(=O)n(CC3CCCCC3)c3c4cc[nH]c4ncc3c2cc1OC`: 50.3%.
The same measure for `COC1/C=C\OC2(C)Oc3c(C)c(O)c4c(O)c(c(CN(C)CCO)c(O)c4c3C2=O)NC(=O)/C(C)=C\C=C/C(C)C(O)C(C)C(O)C(C)C(OC(C)=O)C1C` (stereo not drawn): 116%; for `Cc1cc(N/N=C/c2nc(-c3ccc(Cl)cc3)oc2C)c2cc(Cl)ccc2n1`: 34.3%; for `C=C1CC[C@@H]2[C@](C)(COC(C)=O)[C@H](OC(C)=O)CC[C@@]2(C)[C@@H]1CC(NCc1ccc(F)cc1)C1=CCOC1=O` (stereo partly drawn): 69.8%.
The same measure for `Cn1c2c(Cl)c(Cl)ccc2c2ccn3c(=O)c4ccccc4nc3c21`: 120%; for `CCOC(=O)Cc1cnn(C)c1NC(=O)c1ccc(Cl)cc1NC(C)=O`: 110%; for `COc1ccc(-c2cc(NC(=O)Nc3ccc(O)cc3)no2)cc1`: 66.7%.
As for `S=c1[nH]nc(CSc2ncnc3c2c(-c2ccccc2)cn3-c2ccc(Cl)cc2)o1`, the growth is 106%.
With `COc1c(Cl)cc(Cl)cc1Cl`, the growth was 111%.
Under `COc1ccc(-c2nn(-c3ccccc3)cc2/C=C/C(=O)OCc2cn(-c3ccc(F)c(Cl)c3)nn2)cc1` stands 97.2%; under `COc1ccc2c(c1)C(=O)/C(=C/c1cccc(OCC(=O)Nc3nc4c(s3)CCCC4)c1)O2`, 32.9%; under `CCN(CC)CC(C)Nc1ccc([N+](=O)[O-])c2sc3ccccc3c(=O)c12` (stereo not drawn), 27.6%.
Consider `Cc1nn(-c2ccccc2)c2nc(C)n(-c3ccc(Br)cc3)c(=O)c12`, for which the growth is 8.77% (active).
On to `OC(c1cc(-c2ccccc2)nc2ccc(Cl)cc12)C1CCCCN1` (stereo not drawn), for which the growth was 60.1%.
Under `COc1ccc(S(=O)(=O)NCCNc2nccc(-c3c(-c4cccc([N+](=O)[O-])c4)nc4sccn34)n2)cc1` stands 80%; under `COc1ccc(Cl)cc1Nc1nc(C(F)(F)F)ccc1C(=O)N/N=C/c1cccnc1`, 53.7%; under `COc1ccc(-c2nn(-c3ccccc3)cc2/C=C2\SC(=O)NC2=O)cc1`, 109%.
Turning to `Cc1ccc2c(c1)C(=O)c1c-2c(OCCCN(C)C)nc2ccccc12`, the growth is 34.3%.
The same measure for `Cc1ccc(-c2nc(/C=N/Nc3cc(C)nc4ccc(Br)cc34)c(C)o2)cc1`: -33.3% (active); for `CCCCNP1(NCCCC)=NP(NCCCC)(NCCCC)=NP(NCCCC)(NCCCC)=NP(NCCCC)(NCCCC)=N1`: 16.5%; for `COc1ccc(-n2cc(-c3ccccc3)c3c(SCC(=O)N/N=C/c4ccc([N+](=O)[O-])cc4)ncnc32)cc1`: 114%.
Turning to `Nc1cccc(-c2nc3sccn3c2-c2ccnc(NCCCNS(=O)(=O)c3ccc(C(F)(F)F)cc3)n2)c1`, the growth was 13.5%.
For `CCN(CC)CC(O)c1cc(-c2ccc(Cl)cc2)nc2c(C)c(Cl)ccc12` (stereo not drawn), the growth is -71.1% (active).
As to `O=C1/C(=C/c2ccc(F)cc2)CN(C(=O)CCN2CCC(=NO)CC2)C/C1=C\c1ccc(F)cc1`, the growth is -28% (active).
The same measure for `CC(C)C1=C[C@@]23CC[C@@H]4[C@](C)(CCC[C@@]4(C)C(=O)OCC#CCN4CCCC4)[C@H]2C[C@@H]1[C@H]1C(=O)OC(=O)[C@H]13`: 89.2%; for `Cc1ccc2c(c1)C(=O)/C(=C/c1ccc(OCC(=O)c3ccccc3)cc1)O2`: 107%.
Take `Cc1ccc2c(c1)n([O-])c1cc(Cl)ccc1[n+]2=O`: the growth was 101%.
The same measure for `COc1ccccc1/C=C(/C(=O)c1ccccc1)c1ccccc1`: 110%; for `COc1nc2c(cc1S(=O)(=O)c1ccccc1)CCc1c-2cnn1-c1ccc(Cl)cc1`: 110%.
On to `CNc1cc2nc3cc(NC)c(C)cc3cc2cc1C`, for which the growth was 18.5%.
The same measure for `Nc1c(C(=O)Nc2ccccc2)sc2nc3c(cc12)CN(CCc1ccccc1)CC3`: 98.3%; for `CC(C)[C@@H]1CC[C@]2(C(=O)NCCCCN=C(N)N)CC[C@]3(C)[C@H](CC[C@@H]4[C@@]5(C)CCC(=O)C(C)(C)[C@@H]5CC[C@]43C)[C@@H]12`: 81.3%.
For `CCOC(=O)c1cnc2ccc(Br)cc2c1Nc1cccc(S(=O)(=O)NC)c1`, the growth was 103%.
